Results filed as inconclusive are left out. Values without a mark were called inactive. Activity calls are given as the source filed them. The call rests on the fitted dose curve; in most records, active means well fitted inhibition curve with a large enough effect; inconclusive means small, poorly fitted or top-dose-only effect; inactive means no such curve, though single readings can be large or run the other way. Where a SMILES comes first, the peptide text is derived from it. Bridges are numbered along the chain shown (N, C = ends). [ ]: non-standard residue; d: D form. NMeY = CN[CH](Cc1ccc(O)cc1)C(=O)O
The molecules below were run on Zika virus NS2B-NS3 protease (linked construct) (assay: Primary screen NINDS Rhodamine qHTS for Zika virus inhibitors (AID 1347160; further: nearly all actives have a fitted effect of over 55% in size)). Details: purified NS2B-NS3 protease, Rhodamine110 substrate fluorescence; series mostly up to 57.1 µM; activity change, negative = inhibition: at the top concentration.
Summary of the method: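 Purified linked NS2B-NS3 protease (NS2B hydrophilic domain joined to NS3 protease by flexible linker), 25 nM in 10 mM Tris-HCl pH 8.0, 0.01% Tween 20. Compounds titrated, 15 min preincubation at room temperature; 1.5 microM Rhodamine110 substrate, FITC fluorescence change over 15 min.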
On the % scale 0 is the no-effect control and ±100 the full control effect.

| Compound | activity change, negative = inhibition | outcome |
| --- | --- | --- |
| COc1cc2ncnc(Nc3ccc(O)cc3)c2cc1OC | 13.5% | – |
| CCC(Nc1ncnc2nc[nH]c12)c1nc2cccc(F)c2c(=O)n1-c1ccccc1 (stereo not drawn) | – | inactive |
| C=C(C(=O)O)C1CCC2(C)CCC(O)C(C)(O)C2C1 (stereo not drawn) | -2.55% | – |
| COc1cc(O)cc(C)c1C(=O)O[C@H]1[C@@H](OC(C)=O)[C@H](n2ccc(=O)[nH]c2=O)O[C@@H]1CO | – | inactive [at 33.1 µM] |
| O=S(=O)(NCC1CC1)c1ccc(Nc2nccc(N3CCCc4cc(O)ccc43)n2)cc1 | 11.2% | – |
| COc1c2c(c(CO)c3c1C(=O)OC3)OC1(C)CCC3(O)C(C)(C)OC(=O)CCC3(C)C1C2 (stereo not drawn) | -1.44% [at 33.1 µM] | – |
| CC1CCC2(OC1)OC1CC3C4CC=C5CC(O)CC(O[C@@H]6OC[C@@H](O)[C@H](O)[C@H]6O)C5(C)C4CCC3(C)C1(O)C2C (stereo partly drawn) | 36.6% [at 15.1 µM] | – |
| CC1(C)CCCC2(C)C1C(O)C=C(CO)C2(O)CO (stereo not drawn) | 1.91% | – |
| c1cc(OCCCN2CCCCC2)ccc1CN1CCCCC1 | – | inactive |
| O=[N+]([O-])c1cn2c(n1)OCC(OCc1ccc(OC(F)(F)F)cc1)C2 (stereo not drawn) | -2.97% | – |
| CCC(C)C1NC(=O)C2CCCN2C(=O)C(NC(C)=O)C(C)OC(=O)C(Cc2ccc(OC)cc2)N(C)C(=O)C2CCCN2C(=O)C(C(C)C)NC1=O (stereo not drawn) (Ac-TPIVP[NMeY](Me); ester 1-C; configuration not given here) | – | inactive [at 15.1 µM] |
| CC(C)C(CO)Nc1nc(Nc2ccc(C(=O)O)c(Cl)c2)c2ncn(C(C)C)c2n1 (stereo not drawn) | – | inactive |
| CCC(C)C(=O)OC1CC(O)C23C4OCC5(C(O)CC2C1(C)C(O)O4)C3C(=O)CC1(C)C(c2ccoc2)CC2OC215 (stereo not drawn) | 2.69% [at 33.1 µM] | – |

— PubChem BioAssay (NCATS)
